Source: PubChem BioAssay (several laboratories)
PREPL inh – PREPL enzyme inhibitors, primary screen, biochemical, fluorescence polarization. Prolyl endopeptidase-like (Homo sapiens), Q4J6C6. inhibition, % at 5.96 µM. hit rate 0.68% among 320,000. recombinant PREPL, fluorescence polarization activity-based probe; in the data active = inhibition above about 43%
PP1 counter – PP1-alpha phosphatase inhibitors, primary screen, counter-screen for PP5 inhibitor project, biochemical, fluorescence, OMFP substrate, single point. AID 2235, 2010. purified PP1alpha. inhibition, % at 6.7 µM. hit rate 0.9% among 320,000;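 active = inhibition above the mean inhibition of all tested compounds plus 3 SD, computed separately for each screening campaign, cut at about 15% in these data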
Rpn11 inh – Rpn11 (PSMD14) deubiquitinase inhibitors, primary screen, biochemical, fluorescence polarization, uHTS | human 26S proteasome, Ub4-pepOG fluorescence polarization; 20S core pre-blocked with epoxomicin | AID 588493, 2011 | hit rate 0.59% among 360,000 | inhibition, % at 20 µM;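 active = inhibition at 20 µM, scaled to each plate's controls, above about 33%, limit read from the data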
NadD inh – inhibitors of S. aureus NadD, primary screen, biochemical, colorimetric, uHTS; purified NadD enzyme, colorimetric absorbance read-out; hit rate 0.78% among 360,000; inhibition, % at 20 µM; Nicotinate-nucleotide adenylyltransferase NadD (Staphylococcus aureus N315); AID 602399, 2012; in the data active = inhibition above about 26%
PP5 inh – PP5 phosphatase inhibitors, primary screen, biochemical, fluorescence; Serine/threonine-protein phosphatase 5 (Homo sapiens), P53041; purified PP5c, OMFP substrate fluorescence; inhibition, % at 6.7 µM; hit rate 0.18% among 320,000; AID 1987, 2009;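 active = inhibition above the campaign's mean inhibition across all tested compounds plus 3 SD, cut at about 9.5% in these data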
Rpn11 confirm – Rpn11 (PSMD14) deubiquitinase inhibitors, confirmation, biochemical, fluorescence polarization, single concentration. shares compounds with Rpn11 inh. purified human 26S proteasome, Ub4-pepOG fluorescence polarization; proteasome pretreated with epoxomicin. hit rate 29% among 1,900. inhibition, % at 20 µM
MMP-2 counter – MMP-2 enzyme inhibition, confirmation, counter-screen for RPN11 inhibitor project, biochemical, fluorescence, single concentration; shares compounds with Rpn11 inh; hit rate 4% among 1,900; inhibition, % at 20 µM; recombinant MMP-2, FRET peptide cleavage fluorescence;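 note: human MMP-2 activated beforehand with APMA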
Thrombin FP – bovine thrombin protease inhibition, confirmation, counter-screen for Rpn11 inhibitor project, biochemical, fluorescence polarization, single concentration; AID 602333, 2012; inhibition, % at 20 µM; bovine thrombin cleavage of Ub4-pepOG; hit rate 13% among 1,900; shares compounds with Rpn11 inh;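 active = mean inhibition at least 40% at 20 µM, or signal 3 deviations below plate average, so some actives read negative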
Target sequence (P00735 whole entry, looked up): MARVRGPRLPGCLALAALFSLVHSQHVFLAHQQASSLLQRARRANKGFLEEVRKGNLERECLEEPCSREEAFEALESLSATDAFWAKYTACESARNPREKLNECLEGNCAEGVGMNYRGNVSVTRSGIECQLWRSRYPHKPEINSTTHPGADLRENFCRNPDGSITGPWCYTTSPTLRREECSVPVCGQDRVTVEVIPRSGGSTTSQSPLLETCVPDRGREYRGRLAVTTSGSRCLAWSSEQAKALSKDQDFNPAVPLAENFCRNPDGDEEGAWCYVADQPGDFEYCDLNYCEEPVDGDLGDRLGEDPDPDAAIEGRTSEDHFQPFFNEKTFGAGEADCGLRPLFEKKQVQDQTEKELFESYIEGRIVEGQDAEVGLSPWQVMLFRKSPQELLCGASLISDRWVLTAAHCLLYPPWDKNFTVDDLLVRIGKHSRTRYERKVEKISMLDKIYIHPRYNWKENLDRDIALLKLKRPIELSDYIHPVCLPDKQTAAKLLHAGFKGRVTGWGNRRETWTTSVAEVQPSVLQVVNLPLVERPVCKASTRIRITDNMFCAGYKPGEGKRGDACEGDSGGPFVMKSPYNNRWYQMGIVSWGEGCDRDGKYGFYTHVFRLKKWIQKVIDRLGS
Large screens that a line does not name were inactive (follow-up assays come after a bar, where shown). This is a sample that favours compounds with a hit; in the whole collection about 2.4% have one here. Cut-off read from the data, not from the text of the source, unless noted: active = inhibition above about 40%; inactive = the rest.

O=C(N/N=C/c1ccc([N+](=O)[O-])o1)c1ccccc1-n1cccc1	none
COc1ccc(Br)cc1C(=O)Nc1cccc(-c2nnc(-c3ccco3)o2)c1	Rpn11 inh 121 | Rpn11 confirm inactive | MMP-2 counter inactive | Thrombin FP inactive
COc1ccc(CN2C(=O)C(Cc3ccccc3)Nc3ncnc(N4CCN(c5ccccc5)CC4)c32)cc1 (stereo not drawn)	none
CC(=O)N(CCCN1CCOCC1)Cc1ccncc1	Rpn11 inh 40 | Rpn11 confirm inactive | MMP-2 counter inactive | Thrombin FP inactive
CCCS(=O)(=O)NC(=O)C1(C)CCN(C(=O)Cc2cccc(OC)c2)C1 (stereo not drawn)	none (no result: PREPL inh, PP1 counter, PP5 inh)
COc1ccc(C2Nc3ccccc3C(=O)N2Cc2ccco2)cc1COc1ccc(F)cc1 (stereo not drawn)	none
O=C(/C(=C(\[O-])c1ccccc1)[n+]1ccc2ccccc2c1)c1ccccc1	Rpn11 inh 43 | Rpn11 confirm inactive | MMP-2 counter inactive | Thrombin FP inactive
O=C(NCc1ccc(Cl)cc1)c1ccc(OCC2CCCO2)cc1 (stereo not drawn)	Rpn11 inh 37 | Rpn11 confirm inactive | MMP-2 counter inactive | Thrombin FP inactive
O=C(O)c1ccc(NC(=S)NC(=O)c2ccc(-c3ccc(Br)cc3)o2)cc1	Rpn11 inh 145 | Rpn11 confirm 74 | MMP-2 counter inactive | Thrombin FP inactive
CS(=O)(=O)N(CC(=O)Nc1ccc2c(c1)OCCO2)c1ccc2c(c1)OCO2	Rpn11 inh 150 | Rpn11 confirm inactive | MMP-2 counter inactive | Thrombin FP inactive
CCOc1ccc(CCNC(=O)c2nnn(CC(=O)Nc3ccc(C)cc3)c2N)cc1OCC	Rpn11 inh 84 | Rpn11 confirm 87 | MMP-2 counter inactive | Thrombin FP inactive
Cc1ccc(C(=O)O)cc1NC(=S)NC(=O)c1ccc(-c2ccc(Cl)cc2)o1	Rpn11 inh 48 | Rpn11 confirm inactive | MMP-2 counter 45 | Thrombin FP inactive
CCOc1ccc(CCNC(=O)c2ccc3c(c2)NC(=O)C2CCCN32)cc1OCC (stereo not drawn)	none (no result: Rpn11 inh, NadD inh)
CCCCOc1cccc(C2C(C(=O)c3ccc(C)o3)=C(O)C(=O)N2c2nnc(C)s2)c1 (stereo not drawn)	none (no result: PREPL inh, PP1 counter, PP5 inh)
Cc1ccc(CNC(=O)c2nnn(CC(=O)Nc3cc(C)cc(C)c3)c2N)cc1	Rpn11 inh 58 | Rpn11 confirm 51 | MMP-2 counter inactive | Thrombin FP inactive
Cc1ccc([N+](=O)[O-])cc1N=Nc1c(C)[nH]n(C(N)=S)c1=O	none
COc1ccc(/C=N/Nc2cc(OC)ncn2)cc1	none
O=C1CS(=O)(=O)N(Cc2cccc(F)c2)c2ccc(Br)cc21	none
CCC(C)C(=O)Nc1nc(C)c(-c2csc(Nc3ccc(Cl)cc3)n2)s1 (stereo not drawn)	Rpn11 inh 39 | Rpn11 confirm inactive | MMP-2 counter inactive | Thrombin FP inactive
COc1ccc(CN2C(=O)CCC2(C)c2nc3ccccc3[nH]2)cc1 (stereo not drawn)	none (no result: PREPL inh, PP1 counter, PP5 inh)
O=C(c1ccc(COCC(F)(F)F)o1)N1CCCC1	none
Cc1ccc(S(=O)(=O)N2CCC(=O)N([C@H](COC(=O)Nc3ccccc3)Cc3ccccc3)CC2)cc1	none (no result: PREPL inh, PP1 counter, Rpn11 inh, PP5 inh)
CC(=O)Nc1cc(-c2ccc(C(=O)N3CCOCC3)cc2)cn2c(-c3ccc(S(C)(=O)=O)cc3)cnc12	none (no result: PREPL inh, PP1 counter, PP5 inh)
Cn1nccc1C(=O)N1CCCC(N2CCN(Cc3ccc4c(c3)OCO4)CC2)C1 (stereo not drawn)	none (no result: PREPL inh, PP1 counter, PP5 inh)
COc1ccc(N=C2S/C(=C\c3ccc(C)s3)C(=O)N2CC(C)C)cc1	Rpn11 inh 100 | Rpn11 confirm inactive | MMP-2 counter inactive | Thrombin FP inactive
Cc1cc(N/N=C/c2ccccc2)nc(NCc2ccccc2)n1	none
CCOC(=O)c1cc2c(=Cc3ccc(N(C)C)cc3)c3ccccc3n2[n+]1C	Rpn11 inh 43 (no result: PREPL inh, PP1 counter, PP5 inh) | Rpn11 confirm inactive | MMP-2 counter inactive | Thrombin FP inactive
CCOC(=O)c1cc(C)n(Cc2ccc(OCC)c(OC)c2)c1C	none
C=CCn1c(C)cc(-c2csc(NC)n2)c1C	none (no result: PREPL inh, PP1 counter, PP5 inh)
COc1cc2sc3cc(NCC[C@@H]4CCCN4C)ccc3c(=O)c2cc1OC	Rpn11 inh 57 (no result: PP1 counter, PP5 inh) | Rpn11 confirm inactive | MMP-2 counter inactive | Thrombin FP inactive
COc1ccc(C(=O)O)cc1NC(=S)NC(=O)c1ccc(-c2ccc(Cl)cc2)o1	none (no result: PREPL inh, PP1 counter, PP5 inh)
COc1cc(/C=C/c2nc3ccccc3c(=O)[nH]2)cc(Cl)c1O	Rpn11 inh 69 | Rpn11 confirm inactive | MMP-2 counter inactive | Thrombin FP 158
COc1ccc(C(=O)CSc2nnc(NC(=O)C3CC(=O)N(c4ccccc4)C3)s2)cc1 (stereo not drawn)	PP1 counter 17, Rpn11 inh 44 | Rpn11 confirm inactive | MMP-2 counter inactive | Thrombin FP inactive
COc1ccc(F)c(CN2CCC(n3nccc3NC(=O)CCCc3ccccc3)CC2)c1	Rpn11 inh 35 | Rpn11 confirm inactive | MMP-2 counter inactive | Thrombin FP inactive
CN(C)c1ccc(C=c2c3cc(O)ccc3n3c2cc(-c2ccccc2)[n+]3C)cc1	Rpn11 inh 168 (no result: PREPL inh, PP1 counter, PP5 inh) | Rpn11 confirm 177 | MMP-2 counter 109 | Thrombin FP 155
NS(=O)(=O)c1ccc(NCCCn2ccnc2)c([N+](=O)[O-])c1	none
N#CCCN(C(=O)COC(=O)CCC(=O)c1ccc(F)cc1)c1ccccc1	none
O=C(N/C(=N\O)c1ccccc1)Nc1ccc(Cl)cc1	Rpn11 inh 37 | Rpn11 confirm inactive | MMP-2 counter inactive | Thrombin FP inactive
COc1cc(/C=C(\C#N)C(=O)Nc2cc(C(F)(F)F)ccc2Cl)ccc1OCC(=O)Nc1cccc(C(F)(F)F)c1	Rpn11 inh 80 | Rpn11 confirm 59 | MMP-2 counter inactive | Thrombin FP inactive
COc1ccc(N=C2S/C(=C\c3cccs3)C(=O)N2CC(C)C)cc1	none
O=C(Nc1ccc(OC(F)(F)F)cc1)c1ccc2nc[nH]c2c1	none
Cc1cc(C)cc(NC(=O)Cn2nnc(C(=O)NCc3ccc4c(c3)OCO4)c2N)c1	Rpn11 inh 157 | Rpn11 confirm 101 | MMP-2 counter inactive | Thrombin FP inactive
Cc1cc2c(=Cc3ccc(N(C)C)cc3)c3ccccc3n2[n+]1C	Rpn11 inh 177 (no result: PREPL inh, PP1 counter, PP5 inh) | Rpn11 confirm 135 | MMP-2 counter inactive | Thrombin FP 145
Cc1nc(-c2ccc(C(=O)Nc3ccc(F)cc3)cc2)cs1	Rpn11 inh 61 | Rpn11 confirm inactive | MMP-2 counter inactive | Thrombin FP inactive
